For eight compounds, Potency and outcome results are on record in PubChem BioAssay (Tox21).

“And” between values parts separate entries of the source, which are not always exact repeats. Identical values can stand only once. Records with an inconclusive call do not appear. The source made the active and inactive calls. Unless noted, the call rests on the fitted dose curve; in most records, active means well fitted curve in the direction sought with a large enough effect in the repeat runs; inconclusive means weak or mixed curves; inactive means no such curve, though single readings can be large; an effect the other way counts as inactive or inconclusive.

The nature of experiment [1]: qHTS assay for small molecule agonists of the p53 signaling pathway (AID 651631; calls by dose curve; further: nearly all actives have a fitted effect of over 15% in size; further: potency means the concentration at half of the fitted maximal effect). An outline of the steps:
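p53RE-bla HCT-116 cells; compounds 16 h, 37 °C; LiveBLAzer B/G FRET substrate 2 h RT; fluorescence intensity read-out, qHTS format.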

Experiment [2] is described as follows: qHTS assay for small molecules that induce genotoxicity in human embryonic kidney cells expressing luciferase-tagged ATAD5 (AID 651632). Further: nearly all actives have a fitted effect of over 15% in size. An outline of the steps:
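HEK293T cells carrying luciferase-tagged ATAD5 were given compound or DMSO vehicle and incubated 16 hr at 37C, 5% CO2. Luciferase activity was read after 30 min at room temperature with Amplite; a rise signals genotoxic stress.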

Experiment [3] in a line: qHTS assay for small molecule agonists of the p53 signaling pathway - cell viability (AID 651633; calls by dose curve; further: nearly all actives have a fitted effect of over 30% in size; further: potency means the concentration at half of the fitted maximal effect). The gist of the method: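 p53RE-bla cells, seeded at 4,000 per well and rested 5 h at 37 C/5% CO2, received compounds in DMSO for 16 h at 37 C. CellTiter-Glo was then added, and luminescence was read after 30 min at room temperature to gauge cytotoxicity.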
Experiment [4] is described as follows: qHTS assay for small molecule disruptors of the mitochondrial membrane potential - cell viability (AID 720634; calls by dose curve;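 further: human HepG2 liver cancer cells; series mostly up to about 83 µM; nearly all actives have a fitted effect of over 20% in size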). The gist of the method:
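HepG2 cells, 2,000 per well, attached overnight, then treated 1 hr at 37 C, 5% CO2. Viability read as ATP by CellTiter-Glo luminescence after 30 min at room temperature. Read in the same wells as the m-MPI membrane-potential dye assay.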

Experiment [5] can be described thus: qHTS assay to test for compound auto fluorescence at 590 nm (red) in HepG2 cells (AID 720674). An outline of the steps: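 Rose Bengal sodium served as the red fluorophore standard. HepG2 monolayers (overnight attachment, MEM with 10% FBS) were exposed to test compounds for 1 hr at 37 C and read at Ex 540/Em 590 nm.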
Background: qHTS replaces the single test concentration by a dilution series.

A short description of experiment [6]: qHTS assay to test for compound auto fluorescence at 535 nm (green) in HepG2 cells (AID 720675).
Experiment [7] can be described thus: qHTS assay to test for compound auto fluorescence at 590 nm (red) in HEK293 cells (AID 720679). The gist of the method: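 HEK293 cells (2,000/well, medium with 10% dialyzed FBS) attached for 4-5 hr at 37C, received 23 nL compound and were incubated overnight at 37C, 5% CO2. Red fluorescence was then read at 540/590nm Ex/Em, referenced to Rose Bengal sodium.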

Experiment [8] in a line: qHTS assay to test for compound auto fluorescence at 535 nm (green) in HEK293 cells (AID 720680).
Experiment [9] in a line: qHTS assay to test for compound auto fluorescence at 460 nm (blue) in HEK293 cell free culture (AID 720681). An outline of the steps: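 Test compounds were pinned into cell-free culture medium (DMEM with 10% FBS) and fluorescence was read directly at Ex/Em 405/460 nm. Signals were expressed as fluorescence equivalents of triamterene, with DMSO vehicle as control.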
Experiment [10] can be described thus: qHTS assay to test for compound auto fluorescence at 590 nm (red) in HEK293 cell free culture (AID 720683). An outline of the steps:
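Tox21 10K library compounds were pinned into cell-free DMEM with 10% FBS and fluorescence was read at excitation 540 nm. Activity is expressed as Rose Bengal sodium equivalency.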

A short description of experiment [11]: qHTS assay to test for compound auto fluorescence at 590 nm (red) in HepG2 cell free culture (AID 720684). The gist of the method: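 Red fluorescence (540 nm excitation, 590 nm emission) was measured after compound transfer into cell-free MEM supplemented with 10% FBS. Values are equivalencies against Rose Bengal sodium.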
Experiment [12] in a line: qHTS assay to test for compound auto fluorescence at 460 nm (blue) in HepG2 cell free culture (AID 720685). The gist of the method: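 Compound (23 nL) or DMSO pinned into cell-free MEM with 10% FBS; blue fluorescence read at 405/460 nm excitation/emission, expressed as auto-fluorescence equivalency to triamterene.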
The nature of experiment [13]: qHTS assay to test for compound auto fluorescence at 535 nm (green) in HepG2 cell free culture (AID 720686).
A short description of experiment [14]: qHTS assay to test for compound auto fluorescence at 460 nm (blue) in HepG2 cells (AID 720687). The gist of the method:
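Cells (2,000/well in MEM with 10% FBS) attached overnight at 37 C, then were exposed to compound or DMSO for 1 hr at 37 C, 5% CO2. Fluorescence read at Ex/Em 405/460 nm, expressed as triamterene-equivalent signal.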

Experiment [15] concerns the target Glucocorticoid receptor (Homo sapiens) (UniProt P04150). Briefly: qHTS assay to identify small molecule agonists of the glucocorticoid receptor (GR) signaling pathway (AID 720691; active means well fitted activation curve with a large enough effect in the signal ratio in the repeat runs, not every such curve was filed as active; the % refers to the signal ratio). An outline of the steps: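 GR-bla HeLa cells carrying a GRE-driven beta-lactamase reporter, exposed to compounds for 18 h at 37 C. Reporter activation read as fluorescence after 2 h with LiveBLAzer B/G FRET substrate at room temperature.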

The target is the same in experiment [16]. Briefly: qHTS assay to identify small molecule antagonists of the glucocorticoid receptor (GR) signaling pathway (AID 720692; active means well fitted inhibition curve with a large enough effect in the signal ratio in the repeat runs, not every such curve was filed as active; the % refers to the signal ratio). An outline of the steps: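 GR-bla HeLa cells carrying a GRE-driven beta-lactamase reporter received compound after 4 h plating, then dexamethasone (5 nM final). After 18 h at 37C, the FRET substrate was loaded for 2 h at room temperature and fluorescence read.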

Experiment [17] can be described thus: qHTS assay for small molecules that induce genotoxicity in human embryonic kidney cells expressing luciferase-tagged ATAD5 - cell viability (AID 651634; calls by dose curve; further: nearly all actives have a fitted effect of over 25% in size; further: potency means the concentration at half of the fitted maximal effect). The gist of the method: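 HEK293T cells carrying luciferase-tagged ATAD5, 2,000 cells/well, exposed to compound for 15.5 hr at 37C. Viability read as live-cell protease activity by CellTiter-Fluor fluorescence after 30 min at 37C.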

Experiment [18] is described as follows: qHTS assay to test for compound auto fluorescence at 460 nm (blue) in HEK293 cells (AID 720678). The gist of the method:
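HEK293 cells (2,000 per well, medium with 10% dialyzed FBS) attached for 4-5 hr at 37C, then received compound and stood overnight at 37C, 5% CO2. Blue fluorescence was read at Ex/Em 405/460 nm and expressed relative to triamterene.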

Experiment [19] can be described thus: qHTS assay for small molecule disruptors of the mitochondrial membrane potential (AID 720635). Further: potency means the concentration at half of the fitted maximal effect. The gist of the method:
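HepG2 cells (2,000/well) attached overnight at 37C, then took compound for 1 hr at 37C, 5% CO2. Mito-MPS dye was added for 30 min; fluorescence was read at 490/535 nm (monomers) and 540/590 nm (aggregates).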

Experiment [20] is described as follows: qHTS assay to test for compound auto fluorescence at 535 nm (green) in HEK293 cell free culture (AID 720682). The gist of the method:
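Cell-free medium (DMEM, 10% FBS) receives compound or DMSO by pintool. Plate read directly at Ex 485/Em 535 nm. Signal converted to fluorescein equivalency.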

Chain of Glucocorticoid receptor (Homo sapiens) (P04150 whole entry, looked up): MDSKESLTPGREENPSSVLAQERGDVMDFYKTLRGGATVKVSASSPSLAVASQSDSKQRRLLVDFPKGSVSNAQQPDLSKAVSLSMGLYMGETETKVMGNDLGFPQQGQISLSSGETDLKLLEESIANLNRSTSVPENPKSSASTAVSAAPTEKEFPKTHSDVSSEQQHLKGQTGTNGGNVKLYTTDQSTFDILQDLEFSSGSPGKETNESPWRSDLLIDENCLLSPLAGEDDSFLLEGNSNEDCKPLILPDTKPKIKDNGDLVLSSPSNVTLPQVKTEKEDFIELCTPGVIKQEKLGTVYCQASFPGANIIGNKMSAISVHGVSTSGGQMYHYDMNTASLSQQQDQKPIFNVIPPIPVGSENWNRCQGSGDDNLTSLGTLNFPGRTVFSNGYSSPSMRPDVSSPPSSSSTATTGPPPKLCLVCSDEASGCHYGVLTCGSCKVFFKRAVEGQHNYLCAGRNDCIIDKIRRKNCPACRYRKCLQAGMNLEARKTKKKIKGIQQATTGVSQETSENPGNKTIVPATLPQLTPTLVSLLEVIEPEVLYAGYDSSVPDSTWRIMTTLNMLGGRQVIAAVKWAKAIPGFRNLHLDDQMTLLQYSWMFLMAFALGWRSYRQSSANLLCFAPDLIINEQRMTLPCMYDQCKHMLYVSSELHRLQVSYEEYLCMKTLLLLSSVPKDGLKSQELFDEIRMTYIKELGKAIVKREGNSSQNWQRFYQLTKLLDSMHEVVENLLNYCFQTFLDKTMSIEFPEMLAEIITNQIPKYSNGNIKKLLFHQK

As for `Nc1ncnc2nc[nH]c12`, the Potency entry in [1], in [2], in experiment [3], in experiment [4], in [5] and in experiment [6] was “inactive” each time. The Potency result in experiment [7], in experiment [8], in experiment [10], in experiment [11], in [13] and in experiment [15] was “inactive” throughout. Besides, the Potency result in experiment [16] was “inactive”. For the same compound, the compound was classed as inactive in experiment [9], in experiment [12] and in experiment [14].
`CC(=O)C1(C)CC2=C(CCCC2(C)C)CC1C` (configuration not stated): the Potency result in experiment [1], in experiment [2], in experiment [3], in [17], in [5] and in experiment [6] was “inactive” in each case. The Potency entry in experiment [7], in experiment [8], in experiment [10], in experiment [11], in [13] and in [15] was “inactive” in each case. In addition, in experiment [16], the Potency entry is “inactive”. For the same compound, the result in experiment [9] and in experiment [12] was inactive.
Regarding `O=C(/C=C/c1ccccc1)OCc1ccccc1`, the Potency entry in [1], in experiment [2], in experiment [3], in experiment [5], in experiment [6] and in [7] was “inactive” throughout. The Potency result in experiment [8], in [10], in [11], in experiment [13], in [15] and in experiment [16] was “inactive” throughout. Further, the result in experiment [18], in experiment [9] and in experiment [12] was inactive.
In the case of `c1cc(-c2ccncc2)ccn1`, the Potency entry in [1], in experiment [2], in experiment [3], in [4], in experiment [5] and in experiment [6] was “inactive” throughout. Further, the Potency entry in [7], in experiment [8], in [10], in experiment [11], in experiment [13] and in experiment [15] was “inactive” each time. Besides, the Potency entry in experiment [16] is “inactive”. The compound was called inactive in [18], in experiment [9], in experiment [12] and in [14].
Consider `O=C(c1ccc(OCCN2CCCCC2)cc1)c1c(-c2ccc(O)cc2)sc2cc(O)ccc12`, for which the Potency in experiment [1] was 29.8 µM (active) and 68.7 µM (active) and 61.1 µM (active); in [3], 29.8 µM (active) and 61.2 µM (active) and 61.1 µM (active); in experiment [17], 26.6 µM (active) and 54.5 µM (active); in experiment [19], 4.22 µM (active) and 1.72 µM (active) and 4.33 µM (active). Moreover, the Potency entry in experiment [4], in [5], in [6], in experiment [7], in [8] and in experiment [20] was “inactive” each time. Also, the Potency result in experiment [10], in experiment [11] and in experiment [13] was “inactive” in each case. Moreover, the compound was called inactive in experiment [18], in experiment [9] and in experiment [12].
`c1ccc2c(c1)Oc1ccccc1S2`: the Potency result in experiment [1], in [2], in [3], in [4], in experiment [5] and in experiment [6] was “inactive” each time. Further, the Potency result in experiment [7], in experiment [8], in [10], in [11], in experiment [13] and in [15] was “inactive” throughout. In addition, the Potency result in experiment [16] is “inactive”. Also, the result in [18], in experiment [9], in [12] and in experiment [14] was inactive.
Consider `C=CC(C)(CCC=C(C)C)OC(C)=O` (configuration not stated), for which the Potency result in experiment [1], in experiment [2], in experiment [3], in experiment [4], in experiment [19] and in experiment [5] was “inactive” throughout. The Potency result in experiment [6], in experiment [7], in [8], in experiment [20], in experiment [10] and in [11] was “inactive” in each case. The Potency entry in experiment [13], in experiment [15] and in experiment [16] was “inactive” each time. The compound was called inactive in experiment [9], in [12] and in experiment [14].
For `CCC(C)CO` (configuration not stated), the Potency result in experiment [1], in experiment [2], in experiment [3], in experiment [4], in experiment [19] and in experiment [5] was “inactive” in each case. Further, the Potency result in [6], in [7], in experiment [8], in [20], in experiment [10] and in experiment [11] was “inactive” each time. Moreover, the Potency entry in [13], in experiment [15] and in experiment [16] was “inactive” throughout. Also, the outcome in experiment [9], in [12] and in experiment [14] was inactive.
